Measured values published in paper PMC10812921, “Transcriptional Coactivator BOB1 (OBF1, OCA-B) Modulates the Specificity of DNA Recognition by the POU-Domain Factors OCT1 and OCT2 in a Monomeric Configuration”.

Target: T1, POU2 (OCT2 POU domain);BOB1 (OBF1, OCA-B) (human;human, UniProt P09086;Q16633 175-386;1-256, |)
T1 sequence 1: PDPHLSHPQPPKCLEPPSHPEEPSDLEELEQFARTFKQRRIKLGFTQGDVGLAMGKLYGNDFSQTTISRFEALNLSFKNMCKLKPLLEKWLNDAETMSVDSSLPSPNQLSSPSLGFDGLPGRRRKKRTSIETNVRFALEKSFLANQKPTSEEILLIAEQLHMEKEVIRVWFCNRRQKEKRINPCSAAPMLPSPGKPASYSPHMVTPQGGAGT
T1 sequence 2: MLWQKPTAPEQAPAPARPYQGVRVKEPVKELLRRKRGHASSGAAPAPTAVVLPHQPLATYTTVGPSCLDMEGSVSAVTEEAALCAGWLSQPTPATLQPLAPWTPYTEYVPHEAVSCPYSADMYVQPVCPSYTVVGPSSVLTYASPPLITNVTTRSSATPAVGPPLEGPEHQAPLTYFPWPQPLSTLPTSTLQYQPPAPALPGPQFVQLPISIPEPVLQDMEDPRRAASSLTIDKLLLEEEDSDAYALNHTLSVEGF
Experiment: EMSA-SELEX-seq; with BOB1 (ternary complex band); 20 mM Tris-HCl pH 7.6, 140 mM NaCl, 10% glycerol, 0.5 mM EDTA, 0.05% Triton X-100, 0.1 mg/mL BSA, 0.1 mg/mL poly(dI-dC), 5 mM DTT, room temperature, 20 min; high values mean tight binding
Details: protein: recombinant;recombinant; copies: 1;1; dsDNA, one strand shown
In short: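 In this selection, tagged POU-domain proteins from E. coli BL21, purified under denaturing conditions and renatured, were bound to a PCR-amplified double-stranded random 35-nt library with or without coactivator protein. Reactions held 30 ng protein, 300 ng library and, where used, 28 ng coactivator protein in 20 μL Tris–HCl pH 7.6 binding buffer for 20 min at RT. Complex bands were cut from native 6% PAGE, eluted and PCR-amplified over four rounds, then Illumina-sequenced, and binding preference is the percentage of sequenced 8-mers matching a motif pattern.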

Sequence | binding signal
AGATTAAC | 0.0495 % of ANNNNAAN 8-mers
AAAAAAAT | 0.12 % of ANNNNAAN 8-mers
AGCCTAAG | 0.0149 % of ANNNNAAN 8-mers
AAATTAAA | 0.217 % of ANNNNAAN 8-mers
AACACAAC | 0.0272 % of ANNNNAAN 8-mers
ATAACAAA | 0.0883 % of ANNNNAAN 8-mers
ATATTAAG | 0.117 % of ANNNNAAN 8-mers
ACACAAAA | 0.0363 % of ANNNNAAN 8-mers
ATAGGAAT | 0.106 % of ANNNNAAN 8-mers
AGTACAAT | 0.0462 % of ANNNNAAN 8-mers
AGGTTAAA | 0.052 % of ANNNNAAN 8-mers
ACTAGAAG | 0.0231 % of ANNNNAAN 8-mers
AGTTGAAT | 0.0834 % of ANNNNAAN 8-mers
ACCATAAA | 0.0264 % of ANNNNAAN 8-mers
AGGCCAAG | 0.0264 % of ANNNNAAN 8-mers
ATCACAAA | 0.0438 % of ANNNNAAN 8-mers
AACCAAAG | 0.0231 % of ANNNNAAN 8-mers
ACCGGAAT | 0.0454 % of ANNNNAAN 8-mers
AATGGAAC | 0.0528 % of ANNNNAAN 8-mers
ATAAAAAG | 0.0735 % of ANNNNAAN 8-mers

Sequence | binding signal
AGCGCAAC | 0.0107 % of ANNNNAAN 8-mers
AGGGCAAA | 0.0462 % of ANNNNAAN 8-mers
ACGTTAAA | 0.0421 % of ANNNNAAN 8-mers
AAACCAAG | 0.0198 % of ANNNNAAN 8-mers
ATCTTAAC | 0.0512 % of ANNNNAAN 8-mers
ACCGCAAA | 0.0124 % of ANNNNAAN 8-mers
AGGGTAAG | 0.0776 % of ANNNNAAN 8-mers
AAGTTAAT | 0.102 % of ANNNNAAN 8-mers
ACAAGAAG | 0.0322 % of ANNNNAAN 8-mers
AATTTAAT | 0.162 % of ANNNNAAN 8-mers
ATCCTAAA | 0.0421 % of ANNNNAAN 8-mers
ATACCAAG | 0.0305 % of ANNNNAAN 8-mers
AACTAAAA | 0.0305 % of ANNNNAAN 8-mers
AGCTAAAC | 0.0256 % of ANNNNAAN 8-mers
ATTTCAAT | 0.142 % of ANNNNAAN 8-mers
AAGTAAAA | 0.0693 % of ANNNNAAN 8-mers
ATCCTAAT | 0.0693 % of ANNNNAAN 8-mers
AGGCTAAA | 0.0454 % of ANNNNAAN 8-mers
ATCATAAG | 0.0421 % of ANNNNAAN 8-mers
